Experimental data from PubChem BioAssay (EPA / NIEHS).
Results filed as inconclusive are left out. Some compounds were tested as several samples or in several runs, with calls that do not always agree. Activity calls are given as the source filed them. Rule for the calls, unless noted: active = hit-call score of the fitted dose curve at least 0.9, where 1 is the maximum; inactive = score below 0.9.

Assay: CCTE_Harrill_HTTr_Apoptosis_MCF7: CCTE's 6-hour Apoptosis Assessment for the High-Throughput Transcriptomics (HTTr) Platform, in MCF-7 cells cultured in DMEM + 10% fetal bovine serum, Harrill Lab (AID 2284011)
In short: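 High-content imaging of CellEvent Caspase 3/7 Green signal follows a six-hour exposure, with eight concentrations per chemical. MCF-7 cells grown in DMEM plus 10% fetal bovine serum; activity fitted in both directions against DMSO.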

SMILES | outcome
CC(C)CCO | inactive
O=C(NS(=O)(=O)/C=C/c1ccccc1)c1ccc(F)cc1Cl | inactive
CCCCC(CC)COC(=O)CCCCCCCCC(=O)OCC(CC)CCCC (centres undefined) | inactive
CC(=O)OC[C@H]1O[C@@](COC(C)=O)(O[C@H]2O[C@H](COC(C)=O)[C@@H](OC(C)=O)[C@H](OC(C)=O)[C@H]2OC(C)=O)[C@@H](OC(C)=O)[C@@H]1OC(C)=O | inactive
On1ccccc1=S | inactive
Cn1cnc([N+](=O)[O-])c1Sc1ncnc2nc[nH]c12 | inactive
O=P(OC(CCl)CCl)(OC(CCl)CCl)OC(CCl)CCl | inactive
Cc1c(-c2cccnc2)c2ccccc2n1CCCCC(=O)O | inactive
CCn1nc(Cc2ccccc2)cc1C1CCN(C[C@H]2C[C@H](N(C)[C@@H](C(=O)O)C(C)C)C[C@@H]2c2cccc(F)c2)CC1 | inactive
CC(C)=CCC/C(C)=C/CO | inactive

Assay: CCTE_Harrill_HTTr_CellCount_MCF7: CCTE's Cell Proliferation Assessment for the High-Throughput Transcriptomics (HTTr) Platform, Harrill Lab (AID 2284012; active = hit-call score of the fitted dose curve at least 0.9, where 1 is the maximum;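 note: cells exposed to compound for six hours; intended direction is loss of nuclei count meaning fewer cells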)
In short: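 Cell count from high-content imaging of Hoechst-labeled nuclei serves as viability/growth readout. Chemicals were applied to MCF-7 cells in eight concentrations for six hours, with fitting in both directions relative to DMSO.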

SMILES | outcome
CC[C@H]1OC(=O)[C@H](C)[C@@H](O[C@H]2C[C@@](C)(OC)[C@@H](O)[C@H](C)O2)[C@H](C)[C@@H](O[C@@H]2O[C@H](C)C[C@H](N(C)C)[C@H]2O)[C@](C)(O)C[C@@H](C)C(=O)[C@H](C)[C@@H](O)[C@]1(C)O | inactive
Cn1c(=O)c2c(ncn2C)n(C)c1=O | inactive
CC[C@H]1CC[C@H](NCc2cc3c(cc2OC)[C@H]2C[C@H]2C(=O)N3C)[C@H](c2ccccc2)N1 | inactive
COc1cccc(-c2ccc(/C=C\CN3CCCCCC3)cc2Cl)c1 | inactive
COc1ccc2sc(C(=O)Nc3nnn[nH]3)c(OC(C)C)c2c1 | inactive
CCOC(=O)COc1ccc2c(c1)CC(NCC(O)c1cccc(Cl)c1)CC2 (centres undefined) | inactive
O=C(O)CCN(C1(C(=O)NO)CCCC1)S(=O)(=O)c1ccc(Oc2ccc(F)cc2)cc1 | inactive
On1ccccc1=S | inactive
Cn1cnc([N+](=O)[O-])c1Sc1ncnc2nc[nH]c12 | inactive
O=P(OC(CCl)CCl)(OC(CCl)CCl)OC(CCl)CCl | inactive
Cc1c(-c2cccnc2)c2ccccc2n1CCCCC(=O)O | inactive
CCn1nc(Cc2ccccc2)cc1C1CCN(C[C@H]2C[C@H](N(C)[C@@H](C(=O)O)C(C)C)C[C@@H]2c2cccc(F)c2)CC1 | inactive
CC(C)=CCC/C(C)=C/CO | inactive

Assay: CCTE_Shafer_MEA_acute_burst_duration_mean: CCTE's Neural Acute Assay for Mean Burst Duration, Shafer Lab (AID 2284014);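 note: hits are decreases in mean burst duration relative to DMSO controls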
In short: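 Mean burst duration was compared between a 40 min baseline and a 40 min recording in the presence of compound (0.03-40 uM, 37 C), giving percent change per well. Cultures were rat cortical neurons at DIV 13 or 15; wells needed ≥10 active electrodes.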

SMILES | outcome | AC50
CC[C@H]1OC(=O)[C@H](C)[C@@H](O[C@H]2C[C@@](C)(OC)[C@@H](O)[C@H](C)O2)[C@H](C)[C@@H](O[C@@H]2O[C@H](C)C[C@H](N(C)C)[C@H]2O)[C@](C)(O)C[C@@H](C)C(=O)[C@H](C)[C@@H](O)[C@]1(C)O | inactive | –
Cn1c(=O)c2c(ncn2C)n(C)c1=O | – | 30.8 µM (active)
CC[C@H]1CC[C@H](NCc2cc3c(cc2OC)[C@H]2C[C@H]2C(=O)N3C)[C@H](c2ccccc2)N1 | inactive | –
COc1cccc(-c2ccc(/C=C\CN3CCCCCC3)cc2Cl)c1 | inactive | –
COc1ccc2sc(C(=O)Nc3nnn[nH]3)c(OC(C)C)c2c1 | inactive | –
O=C(O)CCN(C1(C(=O)NO)CCCC1)S(=O)(=O)c1ccc(Oc2ccc(F)cc2)cc1 | inactive | –
CCCCCCCCCCCCc1ccccc1 | inactive | –
CC(C)=CCCC(C)=CC=O | inactive | –
CCCCC(CC)COC(=O)CCCCCCCCC(=O)OCC(CC)CCCC (centres undefined) | inactive | –
On1ccccc1=S | inactive | –
Cn1cnc([N+](=O)[O-])c1Sc1ncnc2nc[nH]c12 | inactive | –
O=P(OC(CCl)CCl)(OC(CCl)CCl)OC(CCl)CCl | inactive | –

Assay: CCTE_Shafer_MEA_acute_per_burst_spike_number_mean: CCTE's Neural Acute Assay for Average Number of Spikes Per Burst, Shafer Lab (AID 2284015);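 note: hits are decreases in mean spikes per burst versus baseline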
In short: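 Primary rat cortical neurons on 48-well MEA plates, treated on DIV 13 or 15 at 0.03-40 uM. Spontaneous activity recorded 40 min before and 40 min after compound at 37 C; percent change in mean spikes per single-electrode burst per well, fitted in the loss direction versus DMSO.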

SMILES | outcome | AC50
CC[C@H]1OC(=O)[C@H](C)[C@@H](O[C@H]2C[C@@](C)(OC)[C@@H](O)[C@H](C)O2)[C@H](C)[C@@H](O[C@@H]2O[C@H](C)C[C@H](N(C)C)[C@H]2O)[C@](C)(O)C[C@@H](C)C(=O)[C@H](C)[C@@H](O)[C@]1(C)O | inactive | –
Cn1c(=O)c2c(ncn2C)n(C)c1=O | – | 31.8 µM (active)
CC[C@H]1CC[C@H](NCc2cc3c(cc2OC)[C@H]2C[C@H]2C(=O)N3C)[C@H](c2ccccc2)N1 | inactive | –
COc1cccc(-c2ccc(/C=C\CN3CCCCCC3)cc2Cl)c1 | inactive | –
COc1ccc2sc(C(=O)Nc3nnn[nH]3)c(OC(C)C)c2c1 | inactive | –
O=C(O)CCN(C1(C(=O)NO)CCCC1)S(=O)(=O)c1ccc(Oc2ccc(F)cc2)cc1 | inactive | –
CCCCCCCCCCCCc1ccccc1 | inactive | –
CC(C)=CCCC(C)=CC=O | inactive | –
CCCCC(CC)COC(=O)CCCCCCCCC(=O)OCC(CC)CCCC (centres undefined) | inactive | –
On1ccccc1=S | inactive | –
Cn1cnc([N+](=O)[O-])c1Sc1ncnc2nc[nH]c12 | inactive | –
O=P(OC(CCl)CCl)(OC(CCl)CCl)OC(CCl)CCl | inactive | –

Assay: CCTE_Shafer_MEA_acute_interburst_interval_mean: CCTE's Neural Acute Assay for Mean Interburst Interval, Shafer Lab (AID 2284016);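 note: percent change of mean interburst interval versus each well's own pre-dose baseline; curves fitted for decrease in interburst interval relative to DMSO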
In short: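 Primary rat cortical neurons on 16-electrode MEA wells were recorded 40 min at baseline on DIV 13 or 15, then 40 min after compound (0.03-40 uM), at 37 C. Value is percent change in mean interburst interval per well, DMSO as negative control.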

SMILES | outcome | AC50
CC[C@H]1OC(=O)[C@H](C)[C@@H](O[C@H]2C[C@@](C)(OC)[C@@H](O)[C@H](C)O2)[C@H](C)[C@@H](O[C@@H]2O[C@H](C)C[C@H](N(C)C)[C@H]2O)[C@](C)(O)C[C@@H](C)C(=O)[C@H](C)[C@@H](O)[C@]1(C)O | inactive | –
Cn1c(=O)c2c(ncn2C)n(C)c1=O | inactive | –
CC[C@H]1CC[C@H](NCc2cc3c(cc2OC)[C@H]2C[C@H]2C(=O)N3C)[C@H](c2ccccc2)N1 | – | 7.83 µM (active)
COc1cccc(-c2ccc(/C=C\CN3CCCCCC3)cc2Cl)c1 | inactive | –
COc1ccc2sc(C(=O)Nc3nnn[nH]3)c(OC(C)C)c2c1 | inactive | –
O=C(O)CCN(C1(C(=O)NO)CCCC1)S(=O)(=O)c1ccc(Oc2ccc(F)cc2)cc1 | inactive | –
CC(C)=CCCC(C)=CC=O | inactive | –
CCCCC(CC)COC(=O)CCCCCCCCC(=O)OCC(CC)CCCC (centres undefined) | inactive | –
On1ccccc1=S | inactive | –
Cn1cnc([N+](=O)[O-])c1Sc1ncnc2nc[nH]c12 | inactive | –
O=P(OC(CCl)CCl)(OC(CCl)CCl)OC(CCl)CCl | inactive | 24 µM (active)
